The results in this text go back to ChEMBL document CHEMBL2218924, “A broad activity screen in support of a chemogenomic map for kinase signalling research and drug discovery” (Biochem J, 2013).

In experiment [1] the target is T1, Ephrin type-A receptor 3 (Homo sapiens) (UniProt P29320).
T1 sequence (whole entry): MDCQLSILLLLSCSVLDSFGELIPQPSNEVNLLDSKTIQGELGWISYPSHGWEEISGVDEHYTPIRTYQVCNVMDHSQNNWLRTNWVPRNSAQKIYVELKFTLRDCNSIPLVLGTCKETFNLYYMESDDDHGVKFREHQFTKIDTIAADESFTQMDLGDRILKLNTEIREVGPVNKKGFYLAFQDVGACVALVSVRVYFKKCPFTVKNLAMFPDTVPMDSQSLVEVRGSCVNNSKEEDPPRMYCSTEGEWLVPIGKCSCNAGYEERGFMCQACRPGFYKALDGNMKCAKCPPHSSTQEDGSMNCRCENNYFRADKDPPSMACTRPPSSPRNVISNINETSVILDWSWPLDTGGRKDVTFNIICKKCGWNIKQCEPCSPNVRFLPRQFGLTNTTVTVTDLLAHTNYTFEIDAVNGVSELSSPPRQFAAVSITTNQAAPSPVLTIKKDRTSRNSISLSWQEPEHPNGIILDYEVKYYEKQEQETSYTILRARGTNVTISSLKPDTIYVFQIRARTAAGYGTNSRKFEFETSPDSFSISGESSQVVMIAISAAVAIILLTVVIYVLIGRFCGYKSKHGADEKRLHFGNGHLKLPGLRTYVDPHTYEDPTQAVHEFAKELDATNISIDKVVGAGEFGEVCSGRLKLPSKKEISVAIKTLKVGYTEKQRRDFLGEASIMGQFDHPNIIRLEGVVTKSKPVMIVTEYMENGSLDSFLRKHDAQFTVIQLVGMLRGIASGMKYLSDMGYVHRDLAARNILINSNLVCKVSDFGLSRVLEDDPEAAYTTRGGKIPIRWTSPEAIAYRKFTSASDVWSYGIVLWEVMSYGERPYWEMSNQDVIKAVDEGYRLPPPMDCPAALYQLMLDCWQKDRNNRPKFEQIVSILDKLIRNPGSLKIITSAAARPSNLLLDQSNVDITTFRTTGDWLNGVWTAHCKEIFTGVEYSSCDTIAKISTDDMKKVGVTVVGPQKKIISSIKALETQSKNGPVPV
To be noted: at 10 µM.

Experiment [2] deals with Ephrin type-A receptor 4 (Homo sapiens) (UniProt P54764). To be noted: at 1 µM.
Chain of Ephrin type-A receptor 4 (Homo sapiens) (P54764 whole entry): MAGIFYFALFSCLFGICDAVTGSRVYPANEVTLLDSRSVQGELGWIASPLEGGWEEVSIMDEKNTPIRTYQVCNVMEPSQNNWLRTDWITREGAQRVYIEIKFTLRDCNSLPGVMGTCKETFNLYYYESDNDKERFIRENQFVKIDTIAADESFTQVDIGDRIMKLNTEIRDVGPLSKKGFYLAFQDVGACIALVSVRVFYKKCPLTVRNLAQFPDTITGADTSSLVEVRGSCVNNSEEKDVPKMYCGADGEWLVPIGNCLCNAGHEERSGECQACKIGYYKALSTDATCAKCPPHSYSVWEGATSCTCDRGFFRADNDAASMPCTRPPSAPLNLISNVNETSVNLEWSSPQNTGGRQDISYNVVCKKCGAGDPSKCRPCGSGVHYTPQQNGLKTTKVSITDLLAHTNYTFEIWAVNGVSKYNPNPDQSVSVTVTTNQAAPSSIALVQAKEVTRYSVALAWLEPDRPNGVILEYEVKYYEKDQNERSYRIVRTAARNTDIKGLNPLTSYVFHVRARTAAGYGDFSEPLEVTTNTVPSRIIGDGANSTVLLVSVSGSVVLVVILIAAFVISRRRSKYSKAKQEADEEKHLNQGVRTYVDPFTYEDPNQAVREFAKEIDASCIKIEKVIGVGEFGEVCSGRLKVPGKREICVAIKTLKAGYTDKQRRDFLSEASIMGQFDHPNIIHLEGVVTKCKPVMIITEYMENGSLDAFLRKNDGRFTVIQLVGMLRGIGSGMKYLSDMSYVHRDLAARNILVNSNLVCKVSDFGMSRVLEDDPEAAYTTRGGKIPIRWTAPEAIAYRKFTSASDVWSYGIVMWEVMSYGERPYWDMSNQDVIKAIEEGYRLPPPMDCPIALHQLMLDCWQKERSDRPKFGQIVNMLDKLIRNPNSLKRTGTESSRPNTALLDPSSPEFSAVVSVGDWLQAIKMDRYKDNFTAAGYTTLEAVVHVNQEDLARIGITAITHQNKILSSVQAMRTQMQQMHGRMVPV
The target is the same in experiment [3]. To be noted: at 10 µM.
Experiment [4] concerns the target Ephrin type-A receptor 5 (Homo sapiens) (UniProt P54756). To be noted: at 1 µM.
Experiment [5] has the same target. The note with it: at 10 µM.
The target in experiment [6] is Ephrin type-A receptor 7 (Homo sapiens) (UniProt Q15375). The note with it: at 1 µM.
Chain of Ephrin type-A receptor 7 (Homo sapiens) (Q15375 28-998 limits assumed): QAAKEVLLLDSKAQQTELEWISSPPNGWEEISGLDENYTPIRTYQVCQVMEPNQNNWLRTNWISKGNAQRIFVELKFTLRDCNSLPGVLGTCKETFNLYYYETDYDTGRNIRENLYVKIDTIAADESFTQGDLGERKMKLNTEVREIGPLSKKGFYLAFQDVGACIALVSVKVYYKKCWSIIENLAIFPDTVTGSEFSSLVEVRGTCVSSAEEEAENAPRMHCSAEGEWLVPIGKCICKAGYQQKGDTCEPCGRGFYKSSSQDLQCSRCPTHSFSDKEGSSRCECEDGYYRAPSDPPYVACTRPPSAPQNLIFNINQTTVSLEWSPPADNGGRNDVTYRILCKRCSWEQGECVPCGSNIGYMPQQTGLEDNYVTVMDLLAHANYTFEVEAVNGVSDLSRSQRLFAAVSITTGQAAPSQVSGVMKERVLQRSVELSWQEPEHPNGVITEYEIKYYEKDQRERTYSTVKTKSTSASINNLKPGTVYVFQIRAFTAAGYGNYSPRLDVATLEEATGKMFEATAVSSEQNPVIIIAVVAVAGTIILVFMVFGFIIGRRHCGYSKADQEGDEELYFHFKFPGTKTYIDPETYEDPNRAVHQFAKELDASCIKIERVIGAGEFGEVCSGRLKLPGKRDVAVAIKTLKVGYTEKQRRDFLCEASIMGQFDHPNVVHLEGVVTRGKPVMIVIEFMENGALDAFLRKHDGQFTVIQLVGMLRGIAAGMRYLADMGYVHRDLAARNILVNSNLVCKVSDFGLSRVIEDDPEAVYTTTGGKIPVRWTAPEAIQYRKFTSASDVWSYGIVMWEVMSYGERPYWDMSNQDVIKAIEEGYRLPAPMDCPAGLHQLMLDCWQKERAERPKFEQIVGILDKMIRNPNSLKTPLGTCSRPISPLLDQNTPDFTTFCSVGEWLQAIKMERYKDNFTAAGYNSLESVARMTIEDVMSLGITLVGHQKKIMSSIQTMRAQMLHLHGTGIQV
Experiment [7] has the same target. The note with it: at 10 µM.
Experiment [8] has as its target T2, Ephrin type-A receptor 8 (Homo sapiens) (UniProt P29322).
T2 sequence (whole entry): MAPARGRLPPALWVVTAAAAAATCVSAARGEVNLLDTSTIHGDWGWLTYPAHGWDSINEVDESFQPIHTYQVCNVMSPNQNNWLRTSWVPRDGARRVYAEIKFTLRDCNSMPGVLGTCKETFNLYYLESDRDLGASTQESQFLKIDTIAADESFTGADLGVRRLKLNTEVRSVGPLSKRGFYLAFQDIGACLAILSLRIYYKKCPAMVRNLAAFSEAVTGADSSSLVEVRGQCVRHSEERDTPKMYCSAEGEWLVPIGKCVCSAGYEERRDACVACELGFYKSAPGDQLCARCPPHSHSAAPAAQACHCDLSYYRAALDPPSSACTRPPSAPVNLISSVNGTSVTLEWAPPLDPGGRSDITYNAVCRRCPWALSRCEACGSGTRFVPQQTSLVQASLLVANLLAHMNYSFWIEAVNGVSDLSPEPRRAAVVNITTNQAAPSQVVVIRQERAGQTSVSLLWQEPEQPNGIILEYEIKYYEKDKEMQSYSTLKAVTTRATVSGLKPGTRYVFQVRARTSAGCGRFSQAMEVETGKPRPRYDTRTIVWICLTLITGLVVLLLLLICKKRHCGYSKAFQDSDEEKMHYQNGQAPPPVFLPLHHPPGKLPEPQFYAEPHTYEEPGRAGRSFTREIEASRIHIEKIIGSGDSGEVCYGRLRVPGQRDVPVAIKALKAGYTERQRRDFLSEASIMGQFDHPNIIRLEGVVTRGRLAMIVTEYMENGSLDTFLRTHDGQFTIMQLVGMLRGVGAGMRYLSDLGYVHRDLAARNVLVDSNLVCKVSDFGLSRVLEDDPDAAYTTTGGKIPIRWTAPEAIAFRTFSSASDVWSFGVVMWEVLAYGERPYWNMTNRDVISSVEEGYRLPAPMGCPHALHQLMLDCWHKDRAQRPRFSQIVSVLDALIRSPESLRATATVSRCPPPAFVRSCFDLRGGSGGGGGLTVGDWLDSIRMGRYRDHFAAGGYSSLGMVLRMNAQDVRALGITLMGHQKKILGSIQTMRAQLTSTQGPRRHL
To be noted: at 1 µM.

The target in experiment [9] is T2, Ephrin type-A receptor 8 (Homo sapiens). The note with it: at 10 µM.
Experiment [10] deals with T3, Ephrin type-B receptor 1 (Homo sapiens) (UniProt P54762).
T3 sequence (whole entry): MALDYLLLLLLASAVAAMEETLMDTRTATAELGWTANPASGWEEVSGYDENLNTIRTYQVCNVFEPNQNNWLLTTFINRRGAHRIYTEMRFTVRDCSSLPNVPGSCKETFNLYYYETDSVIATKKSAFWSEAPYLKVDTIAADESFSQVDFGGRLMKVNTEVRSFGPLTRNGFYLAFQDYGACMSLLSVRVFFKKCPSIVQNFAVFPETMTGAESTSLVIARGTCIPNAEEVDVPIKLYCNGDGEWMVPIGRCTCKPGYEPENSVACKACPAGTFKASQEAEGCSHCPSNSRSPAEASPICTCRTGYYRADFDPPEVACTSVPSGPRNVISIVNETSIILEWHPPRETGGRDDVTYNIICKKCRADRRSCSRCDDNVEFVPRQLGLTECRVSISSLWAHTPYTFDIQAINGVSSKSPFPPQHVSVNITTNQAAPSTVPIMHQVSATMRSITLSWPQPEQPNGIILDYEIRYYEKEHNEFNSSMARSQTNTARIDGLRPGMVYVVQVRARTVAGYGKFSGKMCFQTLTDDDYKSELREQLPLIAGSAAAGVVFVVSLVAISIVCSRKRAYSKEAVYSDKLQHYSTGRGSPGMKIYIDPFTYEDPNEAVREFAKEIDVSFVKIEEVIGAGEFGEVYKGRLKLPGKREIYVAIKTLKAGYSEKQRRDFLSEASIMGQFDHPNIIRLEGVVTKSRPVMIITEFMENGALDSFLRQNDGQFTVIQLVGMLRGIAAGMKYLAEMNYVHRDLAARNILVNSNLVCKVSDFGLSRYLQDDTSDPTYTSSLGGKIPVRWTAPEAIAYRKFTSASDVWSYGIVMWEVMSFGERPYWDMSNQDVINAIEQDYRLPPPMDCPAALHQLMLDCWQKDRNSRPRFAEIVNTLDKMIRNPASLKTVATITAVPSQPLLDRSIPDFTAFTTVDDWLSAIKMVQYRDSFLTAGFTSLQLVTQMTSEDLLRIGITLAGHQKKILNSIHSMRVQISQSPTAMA
To be noted: at 1 µM.

Chain of Ephrin type-A receptor 5 (Homo sapiens) (P54756 whole entry): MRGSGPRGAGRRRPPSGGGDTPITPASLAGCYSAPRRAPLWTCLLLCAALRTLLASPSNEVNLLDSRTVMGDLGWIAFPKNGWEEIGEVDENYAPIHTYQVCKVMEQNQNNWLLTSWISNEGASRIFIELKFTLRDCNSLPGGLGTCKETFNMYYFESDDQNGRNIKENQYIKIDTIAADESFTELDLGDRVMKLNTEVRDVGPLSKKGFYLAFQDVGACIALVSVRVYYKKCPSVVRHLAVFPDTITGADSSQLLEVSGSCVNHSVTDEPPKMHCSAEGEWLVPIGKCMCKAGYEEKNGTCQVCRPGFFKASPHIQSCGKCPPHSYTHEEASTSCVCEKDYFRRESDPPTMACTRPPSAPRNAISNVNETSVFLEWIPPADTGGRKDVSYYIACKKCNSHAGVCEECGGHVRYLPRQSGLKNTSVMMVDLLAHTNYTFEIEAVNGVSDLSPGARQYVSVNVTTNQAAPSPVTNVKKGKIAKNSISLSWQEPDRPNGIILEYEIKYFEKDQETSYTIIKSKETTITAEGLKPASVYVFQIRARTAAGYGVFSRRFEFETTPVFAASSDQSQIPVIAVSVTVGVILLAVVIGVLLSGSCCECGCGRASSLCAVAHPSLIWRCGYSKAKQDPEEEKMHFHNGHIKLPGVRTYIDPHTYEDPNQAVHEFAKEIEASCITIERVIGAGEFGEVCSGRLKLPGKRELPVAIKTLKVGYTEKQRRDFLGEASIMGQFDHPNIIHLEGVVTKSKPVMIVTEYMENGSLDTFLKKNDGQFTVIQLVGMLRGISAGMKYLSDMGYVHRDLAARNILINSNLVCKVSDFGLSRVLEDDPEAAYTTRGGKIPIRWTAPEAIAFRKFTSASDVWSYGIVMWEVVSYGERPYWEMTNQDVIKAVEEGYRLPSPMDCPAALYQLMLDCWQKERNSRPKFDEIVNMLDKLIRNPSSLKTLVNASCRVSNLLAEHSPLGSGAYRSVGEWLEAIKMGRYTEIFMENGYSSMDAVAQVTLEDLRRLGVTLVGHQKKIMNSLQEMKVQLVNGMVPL

A word on the residual activity: it is the signal under treatment as a percentage of the control signal. Regarding `CCC(=O)Nc1ccc2ncnc(Nc3cccc(Br)c3)c2c1`, the residual activity in experiment [1] was determined as 82%; in experiment [2] it was 106%; in experiment [3], 92%; in experiment [4], 101%; in [5], 99%; in experiment [6], 92%. Further, the residual activity in [7] was found to be 76%; in experiment [8] it was 97%; in experiment [9], 88%; in experiment [10] it was 97%.
